# Screening results from PubChem.
# An excerpt weighted towards active compounds, which were near 13% of everything screened.
# Pf growth 48h: Primary qHTS for delayed death inhibitors of the malarial parasite plastid, 48 hour incubation. P. falciparum luciferase growth in erythrocytes, 48 h. Potency, µM (series often up to 28.7 µM), for inactives: at the highest dose activity change, negative = inhibition, usual class: inhibitors. AID 504832, 2011. hit rate 5.9% among 310,000; further: potency means the concentration at half of the fitted maximal effect
#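 First compound was added to culture medium, then infected red cells at 0.1% parasitemia and 2% hematocrit (final). After incubation at 37 C under 5% CO2, luciferase detection reagent was dispensed and light output recorded.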
# HCV inhibitor: qHTS Assay for Inhibitors of Hepatitis C Virus (HCV); Huh7.5.1 HCVcc-Cre infection, luciferase reporter, 44 h; AID 651820, 2012; Potency, µM (doses to about 41.8 µM), for the others: at the highest dose activity change, negative = inhibition, hits mostly inhibitors; hit rate 3.4% among 340,000; further: potency means the concentration at half of the fitted maximal effect
#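 Infectious HCV cell culture screen: compound-treated cells (1,000/well, pre-plated 4 h) are infected with HCVcc-Cre at roughly 0.5 moi and grown 44 h. Infection is quantified by luciferase signal after 15 min substrate incubation at room temperature.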
# HCMV antiviral: qHTS Assay for inhibitors of the human cytomegalovirus (HCMV). HFF cells, HCMV-luciferase reporter, 72 h; active compounds read low. activity change, negative = inhibition, % at 57.5 µM. hit rate 4.5% among 410,000. AID 1259415, 2018; in the data active means activity change below about -60%; inconclusive means no clear call, values can overlap the other calls; inactive means above about -39%
#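 After 16 h attachment at 37C, HFF cells received test compound and HCMV-luciferase (1 PFU/cell); reporter luminescence read 72 h later, data normalized against buffer-only and known inhibitor Salinomycin.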
# Pf growth 96h: Primary qHTS for delayed death inhibitors of the malarial parasite plastid, 96 hour incubation; hit rate 6.9% among 320,000; Potency, µM (titrated, usually from 28.7 µM), for inactives: at the highest dose activity change, negative = inhibition, usual class: inhibitors; P. falciparum luciferase reporter growth, 96 h; further: potency means the concentration at half of the fitted maximal effect
#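 Erythrocytes infected with luciferase-expressing P. falciparum were dispensed at 2% hematocrit and 0.05% parasitemia (final), then incubated with compounds 96 hours at 37 C in 5% CO2. Luminescence after detection reagent addition reported growth.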
# * = called active by the depositor; i = inactive; u = inconclusive; x = no result shown; ! = a repeat was not active; [ ] = dose if it differs, or a comment. Unless noted, the call rests on the fitted dose curve; in most records, active means well fitted inhibition curve with a large enough effect; inconclusive means small, poorly fitted or top-dose-only effect, or another doubt; inactive means no such curve, though single readings can be large or run the other way. On the % scale 0 is the no-effect control and ±100 the full control effect.
SMILES,Pf growth 48h,HCV inhibitor,HCMV antiviral,Pf growth 96h
CC(C)C(c1nnnn1Cc1ccc(F)cc1)N1CCN(c2ccc(O)cc2)CC1 (configuration not stated),u,-3.6%,-9.0,u
CCc1ccccc1NC(=O)C1(S(=O)(=O)c2ccc(Cl)cc2)CC1,x,x,0.3,x
COc1ccc(C2/C=C\CN(S(=O)(=O)/C=C/c3ccccc3)[C@H](Cc3ccccc3)C(=O)N2Cc2ccc(F)cc2)cc1 (some centres not stated),u,-11.8%,x,u
COC(=O)c1cc(-c2cccs2)nn1-c1ccccc1,u,-18.7%,81.6,-136.1%
COc1ccc(C(=O)Nc2nc3ccccc3s2)cc1,169.3%,u,-38.7,0.0%
C[CH2][Hg][S]c1ccccc1C(=O)O,1.9µM*,-61.7%,-95.5*,1.2µM*
Cc1c(C(=O)NCC(c2ccc(Cl)cc2)N2CCOCC2)oc2ccccc12 (configuration not stated),x,x,21.7,x
Cc1oc(-c2ccccc2F)nc1CS(=O)(=O)CC(=O)N1CCN(c2cccc(C(F)(F)F)c2)CC1,x,x,-23.8,x
COc1ccc(Nc2cc(C(=O)NCCCN3CCOCC3)c3ccccc3n2)cc1,3.4%,6.1%,-7.0,56.7%
CC(=NNc1ccc2ccccc2n1)c1ccccn1,x,x,-101.0*,x
COc1ccc(C(=O)/C(=C\c2sccc2C)c2nc3ccccc3o2)cc1,u,-5.4%[0.335 µM],x,3.29µM*
COc1ccc2c(ccc[n+]2CC(=O)c2ccccc2)c1,-22.0%,12.5%,-5.1,0.0%
CCOc1ccc(C(C)NC(=S)NCc2ccc(Cl)cc2)cc1 (configuration not stated),u,u,-74.1*,5.22µM*
COc1ccc(S(=O)(=O)N2CCN(C(=O)COc3ccccc3)CC2)cc1,-12.3%,11.6%,-37.4,7.38µM*
COc1cc(CCC(=O)NCc2ccc3c(c2)CCN3C(=O)c2cccc(C)c2)cc(OC)c1OC,x,x,7.0,x
CCCOc1ccccc1C1Oc2nc(SC)nnc2-c2ccccc2N1C(C)=O (configuration not stated),x,x,-3.7,x
O=C(NCc1cccnc1)c1nn(-c2ccccc2F)nc1CO,x,x,8.5,x
O=C(NC(=O)c1csnn1)Nc1ccccc1Cl,48.2%,8.4%,-83.3*,35.3%
O=[N+]([O-])c1ccc(Cl)c(C2Nc3cccc4cccc(c34)N2)c1,u,-29.1%,-81.5*,u
CN(C)C(=O)c1cnc(-c2ccccc2)nc1-c1ccccc1,-12.3%,-8.8%,-62.2*,-27.9%
COc1ccc(N2C(=O)C(CC(=O)Nc3ccccc3)N(CCC3=CCCCC3)C2=O)cc1 (configuration not stated),x,x,-17.0,x
COc1ccc(C(=O)c2ccc([N+](=O)[O-])cc2)c(OC)c1OC,x,6.4%,8.7,x
CCN(CC)c1nn2c(=O)c(C(=O)NCc3cccc(C)c3)cnc2s1,x,x,-15.6,x
Cc1cccc([C@@H]2[C@@H]3C(=O)N(Cc4ccccc4)C(=O)[C@@H]3[C@]3(Cc4ccccc4)C(=O)N(c4cccc(Cl)c4)C(=O)N23)c1,4.65µM*,-2.7%,-21.2,11.7µM*
COc1ccc(CNc2ccc([N+](=O)[O-])cn2)cc1,143.7%,4.4%,14.3,-24.8%
SMILES,Pf growth 48h,HCV inhibitor,HCMV antiviral,Pf growth 96h
CC1=C(C(=O)Nc2ccc(C)cc2C)C(c2ccc([N+](=O)[O-])cc2)n2ncc(C(=O)Nc3ccc(F)cc3)c2N1 (configuration not stated),x,x,-0.8,x
COC(=O)C1(Cc2ccccc2)NC(c2ccccc2C)C2C(=O)N(c3ccc4c(c3)OCO4)C(=O)C21 (configuration not stated),11.7µM*,-29.9%,-0.7,22.7%
C=CCn1cccc(C(=O)Nc2ccc(OCC)cc2)c1=O,i,11.2µM*,-62.7*,124.8%
CN(c1ccccc1)S(=O)(=O)c1ccc(Cl)c(C(=O)NC2=NCCS2)c1,u,u,-101.3*,u
COc1ccc(C2C(=O)N(C3CCCCCC3)CC(=O)N2CCC2=CCCCC2)cc1 (configuration not stated),x,x,-3.4,x
COc1ccc(CN2C(=O)C(n3ccc4ccccc43)c3cc(Cl)ccc32)cc1 (configuration not stated),x,x,-83.7*,x
Cc1ccc(Sc2c([N+](=O)[O-])c(=O)n(C)c3ccccc23)cc1,u,u,-20.2,187.7%
Cc1cc(C)c(NC(=O)COc2cccnc2[N+](=O)[O-])c(C)c1,-0.4%,-3.6%,-22.2,u
CCOC(=O)c1cc(-c2ccc(OC)cc2)n(CCC(=O)NC2CCCCC2)c1C,x,x,37.7,x
CCCOCc1cc(CN2CCN(c3cccc(Cl)c3)CC2)c(O)c2ncccc12,x,x,-96.7*,x
NC(=O)c1ccnc2c(O)cccc12,u,x,-5.8,11.7µM*
CCCCn1cc(S(=O)(=O)c2ccc(C)c(C)c2)c(=O)c2cc(F)c(N3CCN(C)CC3)cc21,x,x,-2.2,x
COc1ccc(-c2cnc(SCC(=O)Nc3ccc4c(c3)OCO4)n2Cc2ccco2)cc1,x,14.1µM*,-24.3,x
COCCNc1nc(NCc2ccccc2)nc2ccsc12,x,x,-60.7*,x
O=C(Nc1ccccc1)C1CCCN(C(=O)c2ccc(Cl)cc2)C1 (configuration not stated),23.6%,-9.4%,-64.6*,8.9%
COc1ccc(OC)c(CCNC(=O)c2cnn(-c3ccccc3)c2-n2cccc2)c1,x,x,-90.1*,x
CCc1ccccc1N(C)C(=O)c1cc2c(Cl)nc3ccc(C)cc3c2s1,x,x,-10.3,x
COCC(C)n1c(C)cc(C(=O)COC(=O)c2cccn2C)c1C (configuration not stated),x,u,-75.9*,x
COc1ccc(-c2nc3scc(CCNS(=O)(=O)c4cccc(C(C)=O)c4)n3n2)cc1,x,x,50.9,x
Nc1nc(Cl)nc2c1ncn2[C@@H]1O[C@H](CO)[C@@H](O)[C@H]1O,u,-7.4%[8.37 µM],-24.6,6.57µM*
CCOc1cccc(-c2nc3ccccc3c(=O)o2)c1,x,x,83.6,x
Cc1ccc(CNC(=O)c2ccc(N3CCC4(CC3)CC(c3ccccc3)=NO4)c(NC(=O)c3ccc(Br)cc3)c2)cc1,u,-10.8%,32.5,u
CN(C)c1ccc(C(=O)Nc2nc3c(s2)CCCC3)cc1,-38.9%,11.2µM*,-66.6*,-93.2%
COc1ccc(NC(=O)c2cc(S(=O)(=O)N3CCCC3)c[nH]2)cc1,-12.7%,11.6%,-19.2,u
Cc1ccc(/C=C2\C(=O)NC(=S)N(c3ccccc3F)C2=O)s1,6.6%,u,-101.2*,4.2%
